The values below come from PubChem BioAssay AID624168 (Sanford-Burnham Center for Chemical Genomics, 2012).

Hit rate of the full screen: of about 360,000 compounds, about 800 (0.22%) were called active.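 How the source made its calls: active means activation of at least 8% versus controls, or a plate z-score of at least 8; inactive means the rest.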 The entries come from a sample that favours actives as a whole.

This test in a line: activators of alpha-DG glycosylation, primary screen, uHTS, Pro5-aDG cells, AlphaScreen (AID 624168).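 Further: Pro5 are CHO cells carrying HIG-tagged alpha-DG that lacks glycosylation.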 The following applies: alpha-DG glycosylation AlphaScreen (IIH6), at 10 µM, stronger effect = higher value, 0% Pro5, 100% B10-LARGE cell signal. A general note: Bead proximity is the source of the signal in Alpha formats.
In the case of `CCOc1ccc(OCC(=O)Nc2c3c(nn2C(C)(C)C)CS(=O)(=O)C3)cc1`, the activation was 7.3% (active).

As for `CCOC(=O)c1cc2sccc2n1Cc1ccc(C#N)cc1`, the activation is 0% (inactive).

As for `CC(C)C(c1nnnn1C(C)(C)C)N1CCN(Cc2cccnc2)CC1` (stereo not given), the activation is -0.3% (inactive).

Consider `Cc1cccc(OCC(O)CN2CCN(S(=O)(=O)c3ccc(C)cc3C)CC2)c1` (stereo not given), for which the activation is 0.1% (inactive).

As to `O=C(CN(c1cc(C(F)(F)F)ccc1Cl)S(=O)(=O)c1ccccc1)NCc1cccnc1`, the activation is 0.2% (inactive).

Turning to `CN1CCCc2cc(C#N)c(=O)[nH]c21`, the activation is 0% (inactive).

For the compound `COc1ccc(C23NCCN2C(=O)c2ccccc23)cc1` (stereo not given), the activation was -0.1% (inactive).

As to `CC(=O)N(c1ccc2oc(=O)sc2c1)S(=O)(=O)c1ccc(C)cc1`, the activation is 0% (inactive).

`Cc1cccn2c(=O)nc(SCC(=O)NCc3ccccc3Cl)nc12`: the activation was 0.1% (inactive).

Regarding `CCN(CC)CC1(O)CCN(C(=O)c2ccc(Cl)c(Cl)c2)CC1`, the activation was -0.1% (inactive).

As for `Cc1ccc(NC(=O)CN(C)CC(=O)Nc2cccc(F)c2)cc1[N+](=O)[O-]`, the activation was 10% (active).

Turning to `COc1ccccc1N1CCN(C(=O)c2cc(=O)c3cc(C)cc(C)c3o2)CC1`, the activation is -0.2% (inactive).

`Cc1ccc(NS(=O)(=O)c2ccc(F)cc2)nc1`: the activation was -0.2% (inactive).

As for `O=C(CN1CCCCC1)NC(=O)Nc1ccccc1F`, the activation is 0% (inactive).

As to `COc1cccc(C(=O)Nc2nnc(S(=O)(=O)N3CCCCC3)s2)c1`, the activation is 10.9% (active).

For the compound `COCCNC(=O)C(OC(=O)c1cccs1)c1ccc(F)cc1` (stereo not given), the activation was -0.1% (inactive).

For the compound `O=S(=O)(Nc1ccc(OC(F)(F)F)cc1)c1cccc2nonc12`, the activation was -0.1% (inactive).

On to `CC(=O)Oc1cccc(N2C(=O)CC(Nc3ccc(N4CCOCC4)cc3)C2=O)c1` (stereo not given), for which the activation was 0.6% (inactive).

As for `Cc1nc2nc[nH]n2c(=O)c1NC(=O)c1cccc(OCC(C)C)c1`, the activation is 0.1% (inactive).

As to `CCc1noc(C)c1C(=O)N1CCCSC1=Nc1ccccc1OC`, the activation is -0.1% (inactive).

With `CC1=C(C(=O)NC2CC(C)(C)Cc3c2cnn3-c2ccc(C)cc2)OCCO1` (stereo not given), the activation was 0.4% (inactive).

Consider `CC(C)(C)c1cc(C(=O)N/N=C/c2ccc([N+](=O)[O-])s2)n[nH]1`, for which the activation was 2.7% (active).

On to `CC(Sc1nnc(-c2ccccc2F)n1C1CC1)C(N)=O` (stereo not given), for which the activation was 0.1% (inactive).

In the case of `Cc1ccc(S(=O)(=O)N2CCCCC2)cc1NC(=O)[C@@H]1CCCN1C(=O)c1cccs1`, the activation is 0.1% (inactive).

With `Cc1c(C(=O)N(C)CCc2cnn(C)c2)oc2c(F)cccc12`, the activation is 0.2% (inactive).

As to `O=[N+]([O-])c1ccc(C=Nc2ccc(Cl)cc2Cl)s1`, the activation is -0.4% (inactive).

As to `Cc1ccc(N2C(=O)SC(N(CC(=O)O)c3ccc(C)cc3)C2=O)cc1` (stereo not given), the activation was 1.3% (inactive).

In the case of `CCCCN(CC)CCCNC(=O)c1ccc(CSc2nc3ccncc3[nH]2)cc1`, the activation is -0.1% (inactive).

Turning to `Fc1ccc(OCc2nn3c(Cn4nnc5ccccc54)nnc3s2)cc1`, the activation was 0.5% (inactive).

With `Cc1[nH]c(C)c(S(=O)(=O)N2CCN(c3cccc(C(F)(F)F)c3)CC2)c1C(=O)N1CCCCC1`, the activation was -0.4% (inactive).

For the compound `O=C(c1ccc(F)cc1)C1CCN(Cc2cn[nH]c2-c2ccccc2)CC1`, the activation was -0.1% (inactive).

Take `CNC(=O)COc1ccc(S(=O)(=O)Nc2ccccc2)cc1`: the activation was 0.1% (inactive).

`O=C(Nc1nnc(-c2ccccc2)o1)c1cccc(S(=O)(=O)N2CCOCC2)c1`: the activation was 0.3% (inactive).

As to `C[N+]1(CC(O)COc2ccccc2)CCN(C(=O)c2ccc([N+](=O)[O-])cc2)CC1` (stereo not given), the activation is -0.2% (inactive).

Consider `COc1ccccc1N1CCN(C(=O)c2cc(-c3ccc(Br)cc3)on2)CC1`, for which the activation was 9.8% (active).

Take `Cc1nnc(NC(=O)CCC(=O)N2CCC(C)CC2)s1`: the activation was -0.2% (inactive).

As for `O=C(Cn1ncc2c3ccccc3n(Cc3ccccc3)c2c1=O)NCc1ccccn1`, the activation is -0.4% (inactive).

Consider `CCOC(=O)C1(CCOC)CCN(Cc2cc3ccccc3s2)CC1`, for which the activation was 2% (active).

In the case of `O=C(Oc1ccccc1C(=S)N1CCCCC1)c1cc([N+](=O)[O-])cc([N+](=O)[O-])c1`, the activation is -0.2% (inactive).

Regarding `COc1cccc(CN(C)CC2CCCN(CCc3ccc(Cl)cc3)C2)c1OC` (stereo not given), the activation is 0% (inactive).

For `CCCN(CCC)C(=O)C1c2ccccc2Oc2ccccc21`, the activation was 0.2% (inactive).

As for `CCOCCCNCc1ccc(OCc2ccc(F)cc2)c(OC)c1`, the activation was 0.1% (inactive).

On to `COc1ccc(C2(CNC(=O)Cc3ccc(OC)c(OC)c3)CCCC2)cc1`, for which the activation is -0.3% (inactive).

With `O=S(=O)(Nc1ccc(O)c2ccccc12)c1ccc(OC(F)(F)F)cc1`, the activation is 2.6% (active).

Turning to `C[C@H](CO)N1C[C@H](C)[C@H](CN(C)C(=O)Nc2ccc(C(F)(F)F)cc2)Oc2c(NC(=O)c3ccncc3)cccc2C1=O`, the activation was -0.2% (inactive).

`CC1CCCN(S(=O)(=O)c2ccc(N(C(=O)c3cnccn3)C(C(=O)NC3CCCCC3)c3cccs3)cc2)C1` (stereo not given): the activation is -0.1% (inactive).

`Cn1nccc1C(=O)NC1CCCc2c1cnn2-c1ccc(F)cc1F` (stereo not given): the activation was 5% (active).

Take `CN1OC(COC(=O)c2ccc(Cl)cc2)CC1c1ccccc1` (stereo not given): the activation was 0.1% (inactive).

Take `O=C(Nc1ccccc1F)c1cc(S(=O)(=O)N2CCCCC2)cs1`: the activation was 0% (inactive).

For the compound `CCOc1ccc(NC(=O)c2ccc(NC(=O)C3CCCO3)cc2)cc1` (stereo not given), the activation is 0.1% (inactive).

In the case of `CCCOc1ccc(C2NC(=O)NC(c3ccccc3)=C2C(C)=O)cc1OCC` (stereo not given), the activation was -0.1% (inactive).

On to `Cc1cc(C)c(NC(=S)N2CCCC2C(=O)O)c(C)c1` (stereo not given), for which the activation was 0.5% (inactive).

As to `O=C(NC(c1ccc(Cl)cc1)c1cnccn1)C1CCN(Cc2ccc(Cl)cc2)CC1` (stereo not given), the activation was 0.1% (inactive).

Turning to `CC(C)N(C(=O)CSc1nc(COc2ccccc2)nc2ccccc12)C(C)C`, the activation is 0.2% (inactive).

`CN(O)C(=S)c1ccccc1`: the activation was -0.2% (inactive).

As to `COc1ccc(CC(=O)Nc2nc(-c3ccc(F)c(F)c3)cs2)cc1OC`, the activation is 2.7% (active).

Turning to `O=C(c1ccc(N2CCCC2=O)cc1)N1CCN(c2ccc(C(F)(F)F)cc2[N+](=O)[O-])CC1`, the activation was 7% (active).

Regarding `CC(NC(=O)COC(=O)Cn1cc(C(F)(F)F)ccc1=O)c1ccccc1` (stereo not given), the activation is -0.1% (inactive).

On to `Cc1ccccc1S(=O)(=O)Cc1ccc(C(=O)NCCN2CCCCC2C)o1` (stereo not given), for which the activation is -0.3% (inactive).

For `CC(C#N)OC(=O)c1cccnc1SCC(=O)Nc1ccc2c(c1)OCO2` (stereo not given), the activation was 0.5% (inactive).
